The record followed here is PubChem BioAssay.

Unmarked numbers belong to inactive results.

The assay in a line: E. coli acrAB mutant growth effects, primary screen, E. coli filamentation inducers, strain DRC39, OD650, 48 h (AID 1179).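 Note: screen aims at cell division blockers that make cells filament.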 The conditions noted are these: E. coli DRC39 delta-acrAB growth, higher = more signal, called active from +8 up or from −8 down.
For the molecule `C=C(CCCC)/C(=C/C[C@@H](OC(=O)c1ccncc1)c1ccccc1OCCO)c1cc(C(=O)OC)ccc1OC`, the z-score is 0.223.
The same measure for `C=CC[C@]1(C(=O)N2CCOCC2)N=C(c2ccc(OCCCO)cc2)O[C@H]1c1ccccc1CN=[N+]=[N-]`: 0.0726; for `C=C(C)[C@@H]1CC=C(C(O)C2C=CC3C(=O)N(C4CCCCC4)C(=O)C3N2Nc2ccc(OC)cc2)CC1` (stereo not given in full): -0.0015; for `CC1(C)[C@@H]2CC(C(O)C3C=CC4C(=O)N(c5ccccc5)C(=O)C4N3Nc3ccccc3F)=C[C@@H]1C2` (stereo not given in full): 0.985.
With `[N-]=[N+]=NCc1ccccc1[C@H]1OC(c2ccc(OCCCO)cc2)=N[C@@]1(Cc1ccccc1N=[N+]=[N-])C(=O)N1CCCCC1` the figure was 0.495.
The same measure for `CC(C)N1CC=CC23O[C@@H]4C=CCOC(=O)[C@@H]4[C@H]2C(=O)N(CCCCCCO)[C@@H]3C1=O` (stereo not given in full): 0.24.
As for `CN1C(=O)C2C=CC(C(O)C3CCCCC3)N(N(c3ccccc3)c3ccccc3)C2C1=O` (stereo not given), the z-score was -0.121.
Take `CC(C)(C)OC(=O)CC[C@]1(C(=O)O)COC(c2ccc(OCCCO)cc2)=N1`: the z-score was -0.447.
Regarding `O=C1O[C@H](c2ccccc2)[C@H](c2ccccc2)N2[C@H]1[C@@H](C(=O)N1CCN(c3ncccn3)CC1)[C@]1(C(=O)Nc3ccc(C#CCCO)cc31)[C@H]2c1ccc(OCCO)cc1`, the z-score is -0.432.
The same measure for `CN1C(=O)C2C=CC(C(O)c3cccc4ccccc34)N(NC(=O)OC(C)(C)C)C2C1=O` (stereo not given): -0.403.
